Source: PubChem BioAssay
Rab7 wt GTP bind: dog Rab7 wildtype GTP binding, inhibitors and activators; GTP binding activity (percent of control), % at 10 µM; GST-Rab7 beads, fluorescent GTP binding, flow cytometry; actives lie on both sides; untreated = 100%, excess cold GTP = 0%; actives 0.055% (n = 190,000); AID 758;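 active = fluorescent GTP binding to Rab7 beads changed by at least 20 points from the 100% baseline, either direction, mostly lower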;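 note: median green fluorescence of bound Bodipy-FL-GTP per Rab7 bead population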
Rac1 mut GTP: alters GTP binding to activated mutant human Rac1; percent activity (GTP binding), % at 10 µM; GST-Rac1 activated beads, fluorescent GTP binding, flow cytometry; actives lie on both sides; 100% means binding = to untreated wells; P63000; actives 0.11% (n = 190,000); AID 764;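 active = GTP binding at least 20 percentage points away from the 100% baseline, in either direction, so actives lie on both sides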
HRas wt GTP bind: human HRas wildtype GTP binding, change in either direction. P01112. GST-Ras wt beads, Bodipy-FL-GTP binding, flow cytometry; actives lie on both sides. GTP binding activity, % at 10 µM. actives 0.14% (n = 190,000). AID 759;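 active = GTP binding activity at least 20% away from the 100% baseline, either lowered as inhibitor or raised as activator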
Target sequence (P01112 whole entry, looked up): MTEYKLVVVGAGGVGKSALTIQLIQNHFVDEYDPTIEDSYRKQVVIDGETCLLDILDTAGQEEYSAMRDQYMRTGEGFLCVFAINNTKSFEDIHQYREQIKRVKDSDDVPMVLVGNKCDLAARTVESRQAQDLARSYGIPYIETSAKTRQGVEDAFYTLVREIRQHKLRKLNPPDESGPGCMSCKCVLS
Rac1 wt GTP bind: modulators of human Rac1 wildtype GTP binding | P63000 | GST-Rac1 beads, fluorescent GTP binding, flow cytometry; actives lie on both sides; 0 = cold GTP competed, 100 = untreated | GTP binding activity (% of control), % at 10 µM | actives 0.27% (n = 190,000) | AID 757;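 active = GTP binding activity at least 20 points away from the 100% control level, either lower or higher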
Cdc42 wt: changes GTP binding to wildtype human Cdc42; P60953; GST-Cdc42 beads, Bodipy-GTP binding, flow cytometry; actives lie on both sides; percent activity (GTP binding), % at 10 µM; actives 0.2% (n = 190,000); AID 761;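 active = percent activity GTP binding at least 20 points away from the 100% baseline, either down as inhibitor or up as activator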;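 note: median bead fluorescence of bound Bodipy-FL-GTP at 100 nM; below 100% means less GTP binding so inhibitor and above means activator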
Target sequence (P60953 whole entry, looked up): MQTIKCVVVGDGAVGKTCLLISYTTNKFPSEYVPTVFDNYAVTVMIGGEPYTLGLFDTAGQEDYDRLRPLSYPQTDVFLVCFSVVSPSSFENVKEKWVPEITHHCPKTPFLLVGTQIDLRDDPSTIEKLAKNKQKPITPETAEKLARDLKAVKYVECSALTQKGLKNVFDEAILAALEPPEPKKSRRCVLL
Rab2 wt GTP: changes GTP binding to wildtype dog Rab2A, up or down; P61105; GST-Rab2 wt beads, Bodipy-GTP binding, flow cytometry; GTP binding activity, % at 10 µM; actives 0.19% (n = 190,000); AID 760;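 active = GTP binding activity at least 20 points away from 100%, either lowered or raised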
Large screens that a line does not name were inactive; [ ] = remark or other dose. The list is not random: actives were taken first. Their share in the collection is about 0.37%.

CSC1=N/C(=C\c2ccc(C)cc2)C(=O)S1	none
N=c1oc2ccc3ccccc3c2cc1-c1nc(-c2ccccc2)cs1	Rac1 wt GTP bind 79, Rab2 wt GTP 79
O=S1(=O)N=C(N(CCO)/N=C/c2ccccc2)c2ccccc21	HRas wt GTP bind 72, Rac1 wt GTP bind 70, Cdc42 wt 71, Rab2 wt GTP 70
COC(=O)C(C)(C)ONC(=O)Nc1ccccc1	none
Cc1ccc(Sc2c(C)nn(C(=O)C3CC3)c2C)cc1	Rac1 mut GTP 79, Rac1 wt GTP bind 78
S=C(NCc1ccc(Cl)cc1Cl)NC1CCCCC1	none
O=C(Nc1ccccc1)C1=C(c2ccccc2)S(=O)(=O)CCS1(=O)=O	Cdc42 wt 77
Cc1ccccc1-n1c(SCc2c(C)noc2C)nnc1-c1ccncc1	none
O=C(O)c1cccc(Oc2ccc([N+](=O)[O-])cc2)c1	Rac1 mut GTP 120.0[activator], Rac1 wt GTP bind 141.0[activator], Cdc42 wt 127.0[activator], Rab2 wt GTP 121.0[activator]
CC(C)C1N(C(=O)CN2CCCCC2)CCN1S(=O)(=O)c1ccccc1 (stereo unspecified)	none
Cc1ccc2sc(NNC(=O)c3cc(=O)c4ccccc4o3)nc2c1C	Rac1 mut GTP 77
CCC(=O)Nc1nc(-c2ccc3c(c2)OCCO3)cs1	none
Cc1ccccc1NC(=O)C1CCCN(S(=O)(=O)c2cccc3cccnc23)C1 (stereo unspecified)	none
C=CCNC(=O)c1ccccc1NC(=O)c1ccc(Cl)c(S(=O)(=O)Nc2ccccc2)c1	none
COc1cccc(Oc2nnnn2-c2ccccc2)c1	none
O=C(N=Nc1c(O)[nH]c2ccc([N+](=O)[O-])cc12)c1cc(-c2ccccc2Cl)nc2ccccc12	none
CC(C)Oc1ccc(/C=N/NC(=O)c2ccc(N(Cc3ccccc3)S(C)(=O)=O)cc2)cc1	Rac1 wt GTP bind 74, Rab2 wt GTP 74
CCc1nnc2c(N(C)C)nc3ccccc3n12	Rac1 wt GTP bind 76
COc1ccc(S(=O)(=O)n2oc(=O)cc2-c2ccccc2)cc1	Cdc42 wt 79, Rab2 wt GTP 79
CCOC(=O)c1cc(C(=O)OCC)c(=O)[nH]c1N1CCCC1	Rab7 wt GTP bind 24, Rac1 mut GTP 50, HRas wt GTP bind 57, Rac1 wt GTP bind 51, Cdc42 wt 56, Rab2 wt GTP 54
COCCNC(=S)N1CCC(NC(=O)Nc2ccc(C)cc2)CC1	none
S=C(NNc1ccc2ccccc2c1)NC1CCCCC1	none
CCOC(=O)CNC(=O)c1cc(-c2ccccn2)nc2c(C)c(Cl)ccc12	none
CN(C)/C=N/c1nc2nccc(-c3ccccc3)n2n1	none
Cc1cc(N/N=C/c2ccc(O)cc2O)nc(-c2ccccc2O)n1	HRas wt GTP bind 79, Rac1 wt GTP bind 71, Rab2 wt GTP 77
N#CC(c1ccc(Cl)nn1)c1ccc(Cl)cc1Cl (stereo unspecified)	Rac1 wt GTP bind 121[activator]
Cc1c(Cl)c([N+](=O)[O-])nn1Cc1ccc(C(=O)N/N=C\c2ccccn2)o1	Rac1 wt GTP bind 75
O=C(Cn1c(-c2cscn2)nc2ccccc21)Nc1cc(F)ccc1F	Rac1 wt GTP bind 121[activator]
COC(=O)c1ccc2nc(Nc3nc4c(F)cc(F)cc4s3)sc2c1	Rab2 wt GTP 79
COc1ccc(/C=N/NC(=O)c2ccco2)cc1Cn1nc(C)c([N+](=O)[O-])c1C	none
